Activity calls are given as the source filed them.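 The calls were made as follows, unless noted: active = normalized viability below 100% at a tested concentration; inactive = the rest.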
Tests used:
[1] = ovarian cancer cell viability with rucaparib, profiling panel, oncology-focused library, rucaparib conditional (AID 1508598); settings: patient-derived ovarian cancer cells, CellTiter-Glo viability, 144 h, stronger effect = lower value
[2] = sensitizers of A549 cells to miR-34 induction, primary screen, imaging, A549 dox-inducible miR-34, nuclei and caspase counts (AID 1347080;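 active = compounds whose cell count with miR-34 switched on is under 0.7 times the count with it off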); settings: A549 miR-34 inducible, Hoechst nuclei count, 48 h
[3] = survival rescue of mitochondrial mutant cells in low glucose, primary screen, MELAS cybrids, Rieske KO mouse fibroblasts, CellTiter-Glo (AID 1508586;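 active = mean z-score across replicates of 1.96 or higher in either the MELAS or the Rieske mutant cell line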;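 also: z relative to plate mean and SD of compound and empty wells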)
[4] = at 1.25 µM, OCI-C5x cells, with rucaparib 10 µM, 100% = cells with rucaparib alone
[5] = at 1.25 µM, OCI-C5x cells, without rucaparib
[6] = at 1.25 µM, OCI-P5x cells, with rucaparib 20 µM, 100% = cells with rucaparib alone
[7] = at 1.25 µM, OCI-P5x cells, without rucaparib
[8] = at 5 µM, OCI-C5x cells, with rucaparib 10 µM, 100% = cells with rucaparib alone
[9] = at 5 µM, OCI-C5x cells, without rucaparib
[10] = at 5 µM, OCI-P5x cells, with rucaparib 20 µM, 100% = cells with rucaparib alone
[11] = at 5 µM, OCI-P5x cells, without rucaparib
[12] = stronger effect = lower value, cell number ratio, induced over uninduced
[13] = measured here: relative caspase fold change +Dox/-Dox
[14] = measured here: total cells with miR-34 induction, stronger effect = lower value
[15] = measured here: total cells without miR-34 induction
[16] = MELAS cybrid survival, CellTiter-Glo 48 h, stronger effect = higher value
[17] = Rieske KO mouse fibroblast survival, CellTiter-Glo 72 h

**Q.** For `COc1cc(Br)c(Nc2nc(-c3c(C)nc4ncccn34)cs2)c(Br)c1`, which viability [1, 4] is on record?
**A.** 122% (inactive)

**Q.** What about the viability [1, 5] of the same molecule?
**A.** 115% (inactive)

**Q.** And the viability [1, 6]?
**A.** 78.1% (active)

**Q.** What about the viability [1, 7] of the same molecule?
**A.** 97.5% (active)

**Q.** What about the viability [1, 8] of the same molecule?
**A.** 129% (inactive)

**Q.** And the viability [1, 9]?
**A.** 140% (inactive)

**Q.** What about the viability [1, 10] of the same molecule?
**A.** 30.8% (active)

**Q.** What about the viability [1, 11] of the same molecule?
**A.** 19% (active)

**Q.** With `CCC(NC(=O)C(C)NC)C(=O)N1CC(O)CC1Cc1c(-c2[nH]c3cc(F)ccc3c2CC2CC(O)CN2C(=O)C(CC)NC(=O)C(C)NC)[nH]c2cc(F)ccc12` (configuration not stated) as the molecule, how does the fold change [2, 12] read?
**A.** 0.946 (inactive)

**Q.** What about the fold change [2, 13] of the same molecule?
**A.** 0.86

**Q.** What about the cell count [2, 14] of the same molecule?
**A.** 9020

**Q.** And the cell count [2, 15]?
**A.** 9540

**Q.** What about the z-score [3, 16] of the same molecule?
**A.** -0.425 (inactive)

**Q.** What about the z-score [3, 17] of the same molecule?
**A.** -0.265

**Q.** For `COc1cc(C(=O)NC2CCN(C)CC2)ccc1Nc1ncc2c(n1)N(C1CCCC1)CC(F)(F)C(=O)N2C`, which fold change [2, 12] is on record?
**A.** 1.05 (inactive)

**Q.** And the fold change [2, 13]?
**A.** 0.442

**Q.** What about the cell count [2, 14] of the same molecule?
**A.** 1340

**Q.** What about the cell count [2, 15] of the same molecule?
**A.** 1280

**Q.** What about the z-score [3, 16] of the same molecule?
**A.** -0.321 (inactive)

**Q.** What about the z-score [3, 17] of the same molecule?
**A.** -2.73

**Q.** What about the viability ([1]; at 0.000305 µM, OCI-C5x cells, with rucaparib 10 µM, 100% = cells with rucaparib alone) of the same molecule?
**A.** 103% (inactive)

**Q.** And the viability ([1]; at 0.000305 µM, OCI-C5x cells, without rucaparib)?
**A.** 98.4% (active)

**Q.** What about the viability ([1]; at 0.000305 µM, OCI-P5x cells, with rucaparib 20 µM, 100% = cells with rucaparib alone) of the same molecule?
**A.** 95.2% (active)

**Q.** What about the viability ([1]; at 0.000305 µM, OCI-P5x cells, without rucaparib) of the same molecule?
**A.** 86.9% (active)

**Q.** What about the viability ([1]; at 0.00122 µM, OCI-C5x cells, with rucaparib 10 µM, 100% = cells with rucaparib alone) of the same molecule?
**A.** 97.8% (active)

**Q.** And the viability ([1]; at 0.00122 µM, OCI-C5x cells, without rucaparib)?
**A.** 102% (inactive)

**Q.** What about the viability ([1]; at 0.00122 µM, OCI-P5x cells, with rucaparib 20 µM, 100% = cells with rucaparib alone) of the same molecule?
**A.** 99.5% (active)

**Q.** And the viability ([1]; at 0.00122 µM, OCI-P5x cells, without rucaparib)?
**A.** 93.6% (active)

**Q.** What about the viability ([1]; at 0.00488 µM, OCI-C5x cells, with rucaparib 10 µM, 100% = cells with rucaparib alone) of the same molecule?
**A.** 111% (inactive)

**Q.** And the viability ([1]; at 0.00488 µM, OCI-C5x cells, without rucaparib)?
**A.** 105% (inactive)

**Q.** And the viability ([1]; at 0.00488 µM, OCI-P5x cells, with rucaparib 20 µM, 100% = cells with rucaparib alone)?
**A.** 89.4% (active)

**Q.** And the viability ([1]; at 0.00488 µM, OCI-P5x cells, without rucaparib)?
**A.** 69.2% (active)

**Q.** And the viability ([1]; at 0.0195 µM, OCI-C5x cells, with rucaparib 10 µM, 100% = cells with rucaparib alone)?
**A.** 73.1% (active)

**Q.** And the viability ([1]; at 0.0195 µM, OCI-C5x cells, without rucaparib)?
**A.** 61.3% (active)

**Q.** And the viability ([1]; at 0.0195 µM, OCI-P5x cells, with rucaparib 20 µM, 100% = cells with rucaparib alone)?
**A.** 68.6% (active)

**Q.** And the viability ([1]; at 0.0195 µM, OCI-P5x cells, without rucaparib)?
**A.** 21.8% (active)

**Q.** And the viability ([1]; at 0.0781 µM, OCI-C5x cells, with rucaparib 10 µM, 100% = cells with rucaparib alone)?
**A.** 64% (active)

**Q.** What about the viability ([1]; at 0.0781 µM, OCI-C5x cells, without rucaparib) of the same molecule?
**A.** 42.6% (active)

**Q.** What about the viability ([1]; at 0.0781 µM, OCI-P5x cells, with rucaparib 20 µM, 100% = cells with rucaparib alone) of the same molecule?
**A.** 63% (active)

**Q.** And the viability ([1]; at 0.0781 µM, OCI-P5x cells, without rucaparib)?
**A.** 15.8% (active)

**Q.** What about the viability ([1]; at 0.313 µM, OCI-C5x cells, with rucaparib 10 µM, 100% = cells with rucaparib alone) of the same molecule?
**A.** 39.9% (active)

**Q.** What about the viability ([1]; at 0.313 µM, OCI-C5x cells, without rucaparib) of the same molecule?
**A.** 27.3% (active)

**Q.** And the viability ([1]; at 0.313 µM, OCI-P5x cells, with rucaparib 20 µM, 100% = cells with rucaparib alone)?
**A.** 70.3% (active)

**Q.** What about the viability ([1]; at 0.313 µM, OCI-P5x cells, without rucaparib) of the same molecule?
**A.** 15.5% (active)

**Q.** What about the viability [1, 4] of the same molecule?
**A.** 31% (active)

**Q.** And the viability [1, 5]?
**A.** 19.6% (active)

**Q.** And the viability [1, 6]?
**A.** 66.4% (active)

**Q.** And the viability [1, 7]?
**A.** 17.5% (active)

**Q.** And the viability [1, 8]?
**A.** 25.7% (active)

**Q.** What about the viability [1, 9] of the same molecule?
**A.** 19.7% (active)

**Q.** What about the viability [1, 10] of the same molecule?
**A.** 53.1% (active)

**Q.** And the viability [1, 11]?
**A.** 17.9% (active)

Reference: PubChem BioAssay
